Results from PubChem BioAssay (EPA / NIEHS).
Results filed as inconclusive are left out. The source made the active and inactive calls. Rule for the calls, unless noted: active = hit-call score of the fitted dose curve at least 0.9, where 1 is the maximum; inactive = score below 0.9.

Legend:
[1] = ATG_TAL_CIS: Attagene CIS-FACTORIAL HepG2 Assay for human TAL Basal Promoter (AID 2282966); conditions: HepG2 Attagene cis-factorial TAL promoter reporter; actives raise or lower the signal;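 note: background control endpoint measuring basal TAL promoter reporter mRNA not a specific factor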
Outline: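 Background-control endpoint: basal TAL promoter reporter transcripts in transiently transfected HepG2, measured 24 h after dosing. Read-out by RT-PCR with fluorescent primer extension and capillary electrophoresis; gain or loss of signal fitted relative to DMSO.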

[2] = ATG_TGFb_CIS: Attagene CIS-FACTORIAL HepG2 Assay for human Transforming Growth Factor (TGF) (AID 2282967); conditions: HepG2 Attagene CIS TGFb reporter, mRNA transcription; actives raise or lower the signal
Outline: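 Cells were dosed for 24 hours, after which total RNA was reverse-transcribed and reporter sequences amplified, labeled and sized by capillary electrophoresis. Activity was fitted in both directions against DMSO.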

[3] = ATG_VDRE_CIS: Attagene CIS-FACTORIAL HepG2 Assay for human Vitamin D Receptor Element (VDRE) (AID 2282968); conditions: HepG2 VDRE cis-reporter transcription, actives raise or lower the signal
Outline: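 Compounds were applied for 24 h to HepG2 cells transfected with promoter-regulated reporter units. Total RNA was reverse-transcribed, and reporter amplicons were fluorescently labelled and sized by capillary electrophoresis.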

[4] = molecular target: Nuclear receptor subfamily 1 group I member 3 (Homo sapiens) (UniProt Q14994); experiment: ATG_CAR_TRANS: Attagene TRANS-FACTORIAL HepG2 Assay for human Constitutive Androstane Receptor (CAR) (AID 2282969; active = hit-call score of the fitted dose curve at least 0.9, where 1 is the maximum;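 note: activators raise reporter mRNA above DMSO so AC50 marks induction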); conditions: HepG2 Attagene TRANS-FACTORIAL CAR reporter
Nuclear receptor subfamily 1 group I member 3 (Homo sapiens), sequence (Q14994 whole entry, looked up, the tested form may be a part): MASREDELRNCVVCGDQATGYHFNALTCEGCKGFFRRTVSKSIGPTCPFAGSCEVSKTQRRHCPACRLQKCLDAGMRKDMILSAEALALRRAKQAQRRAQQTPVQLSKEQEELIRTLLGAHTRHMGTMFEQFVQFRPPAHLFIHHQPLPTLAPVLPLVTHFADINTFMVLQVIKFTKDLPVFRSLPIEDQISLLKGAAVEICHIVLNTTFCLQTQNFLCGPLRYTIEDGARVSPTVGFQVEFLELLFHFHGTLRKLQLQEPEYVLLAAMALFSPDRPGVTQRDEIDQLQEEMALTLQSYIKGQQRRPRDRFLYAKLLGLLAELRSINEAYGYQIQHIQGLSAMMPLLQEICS
Outline: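 Transiently transfected HepG2, multiplex TRANS reporters (CAR-Gal4 chimera driving GAL4-UAS reporter). 24 h dosing. Readout: reporter transcript by RT-PCR + capillary electrophoresis, fluorescence intensity; positive direction vs DMSO.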

[5] = molecular target: X-box-binding protein 1 (Homo sapiens) (UniProt P17861); experiment: ATG_Xbp1_CIS: Attagene CIS-FACTORIAL HepG2 Assay for human X-box Binding Protein 1 (XBP1) (AID 2282972); conditions: HepG2 XBP1 cis-element reporter, Attagene multiplex; actives raise or lower the signal
X-box-binding protein 1 (Homo sapiens), sequence (P17861 whole entry, looked up): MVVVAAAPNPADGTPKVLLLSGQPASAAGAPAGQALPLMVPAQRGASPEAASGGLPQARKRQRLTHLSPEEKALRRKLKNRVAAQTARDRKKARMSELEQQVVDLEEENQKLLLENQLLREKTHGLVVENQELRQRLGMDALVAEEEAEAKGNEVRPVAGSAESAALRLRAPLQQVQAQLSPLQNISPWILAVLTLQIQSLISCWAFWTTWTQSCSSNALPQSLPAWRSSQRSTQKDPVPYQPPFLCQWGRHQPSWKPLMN
Outline: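 Changes in reporter transcript abundance, read by RT-PCR and capillary electrophoresis, reflect endogenous transcription factor activity. Transfected HepG2 cells received compound for 24 hours; DMSO defined baseline for bidirectional analysis.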

[6] = ATG_M_19_TRANS: Attagene TRANS-FACTORIAL HepG2 Assay for M19 Transcription Factor (Internal Marker) (AID 2282974; active = hit-call score of the fitted dose curve at least 0.9, where 1 is the maximum); conditions: HepG2 Attagene TRANS-FACTORIAL M19 internal marker reporter
Outline: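 Transfected HepG2 (GAL4-UAS MRTUs), 24 h compound, TriZol RNA, DNase-treated RT, reporter PCR, FAM label, HpaI digest, CE fluorescence; gain vs DMSO.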

[7] = ATG_GAL4_TRANS: Attagene TRANS-FACTORIAL HepG2 Assay for GAL4 (Internal Marker) (AID 2282976; active = hit-call score of the fitted dose curve at least 0.9, where 1 is the maximum); conditions: HepG2 Attagene TRANS GAL4 internal marker reporter
Outline: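 In transfected human HepG2 liver cells dosed 24 h, GAL4 reporter mRNA serves as a baseline marker. Detection by RT-PCR with fluorescent capillary electrophoresis, activity fitted upward relative to DMSO.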

[8] = molecular target: Estrogen-related receptor gamma (Homo sapiens) (UniProt P62508); experiment: ATG_ERRg_TRANS: Attagene TRANS-FACTORIAL HepG2 Assay for human Estrogen-Related Receptor gamma (ERRg) (AID 2282977; active = hit-call score of the fitted dose curve at least 0.9, where 1 is the maximum;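 note: hits increase reporter signal over DMSO so potencies reflect activators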); conditions: HepG2 Attagene TRANS reporter, ERRg transactivation
Estrogen-related receptor gamma (Homo sapiens), sequence (P62508 whole entry, looked up, the tested form may be a part): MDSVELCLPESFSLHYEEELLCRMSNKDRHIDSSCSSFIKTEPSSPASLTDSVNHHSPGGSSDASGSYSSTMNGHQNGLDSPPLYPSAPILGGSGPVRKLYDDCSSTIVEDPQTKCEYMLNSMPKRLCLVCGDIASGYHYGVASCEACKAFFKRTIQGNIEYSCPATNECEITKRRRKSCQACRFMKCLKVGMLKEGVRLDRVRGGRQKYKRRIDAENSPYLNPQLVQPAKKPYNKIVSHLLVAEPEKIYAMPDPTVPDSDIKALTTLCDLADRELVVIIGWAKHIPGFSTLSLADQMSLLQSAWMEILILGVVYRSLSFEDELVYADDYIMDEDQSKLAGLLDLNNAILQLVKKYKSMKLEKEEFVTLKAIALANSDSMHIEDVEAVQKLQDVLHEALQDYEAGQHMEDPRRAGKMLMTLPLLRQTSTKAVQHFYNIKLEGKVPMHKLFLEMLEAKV
Outline: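 Exogenous NR-Gal4 chimera activity measured as reporter transcript induction after 24 h in transiently transfected HepG2 cells. RNA reverse-transcribed, PCR-amplified, 6-FAM-labelled and resolved by capillary electrophoresis; increase over DMSO baseline.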

[9] = molecular target: Steroid hormone receptor ERR1 (Homo sapiens) (UniProt P11474); experiment: ATG_ERRa_TRANS: Attagene TRANS-FACTORIAL HepG2 Assay for human Estrogen-Related Receptor alpha (ERRa) (AID 2282971; active = hit-call score of the fitted dose curve at least 0.9, where 1 is the maximum); conditions: HepG2 Attagene TRANS reporter, ERRa transactivation
Steroid hormone receptor ERR1 (Homo sapiens), sequence (P11474 whole entry, looked up, the tested form may be a part): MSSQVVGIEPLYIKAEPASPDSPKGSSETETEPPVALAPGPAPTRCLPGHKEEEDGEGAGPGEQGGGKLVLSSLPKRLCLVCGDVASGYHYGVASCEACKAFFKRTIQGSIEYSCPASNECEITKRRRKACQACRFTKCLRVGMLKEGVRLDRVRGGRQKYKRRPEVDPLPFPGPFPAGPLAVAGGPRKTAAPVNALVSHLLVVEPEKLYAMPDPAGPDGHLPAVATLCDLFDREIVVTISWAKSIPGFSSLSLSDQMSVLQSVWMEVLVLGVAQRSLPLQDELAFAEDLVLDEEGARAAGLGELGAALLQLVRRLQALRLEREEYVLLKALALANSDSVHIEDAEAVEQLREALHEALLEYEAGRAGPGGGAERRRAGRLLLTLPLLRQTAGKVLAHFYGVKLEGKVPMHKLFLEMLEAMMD
Outline: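 Reporter transcripts from ERRa-Gal4 chimera activity measured in transiently transfected human HepG2 cells 24 hours after dosing, using RT-PCR with 6-FAM primer extension, HpaI digestion and capillary electrophoresis; DMSO is baseline.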

[10] = molecular target: Estrogen receptor (Homo sapiens) (UniProt P03372); experiment: ATG_ERa_TRANS: Attagene TRANS-FACTORIAL HepG2 Assay for human Estrogen Receptor alpha (ERa) (AID 2282970; active = hit-call score of the fitted dose curve at least 0.9, where 1 is the maximum); conditions: HepG2 Attagene TRANS ERa GAL4 reporter, mRNA
Estrogen receptor (Homo sapiens), sequence (P03372 whole entry, looked up, the tested form may be a part): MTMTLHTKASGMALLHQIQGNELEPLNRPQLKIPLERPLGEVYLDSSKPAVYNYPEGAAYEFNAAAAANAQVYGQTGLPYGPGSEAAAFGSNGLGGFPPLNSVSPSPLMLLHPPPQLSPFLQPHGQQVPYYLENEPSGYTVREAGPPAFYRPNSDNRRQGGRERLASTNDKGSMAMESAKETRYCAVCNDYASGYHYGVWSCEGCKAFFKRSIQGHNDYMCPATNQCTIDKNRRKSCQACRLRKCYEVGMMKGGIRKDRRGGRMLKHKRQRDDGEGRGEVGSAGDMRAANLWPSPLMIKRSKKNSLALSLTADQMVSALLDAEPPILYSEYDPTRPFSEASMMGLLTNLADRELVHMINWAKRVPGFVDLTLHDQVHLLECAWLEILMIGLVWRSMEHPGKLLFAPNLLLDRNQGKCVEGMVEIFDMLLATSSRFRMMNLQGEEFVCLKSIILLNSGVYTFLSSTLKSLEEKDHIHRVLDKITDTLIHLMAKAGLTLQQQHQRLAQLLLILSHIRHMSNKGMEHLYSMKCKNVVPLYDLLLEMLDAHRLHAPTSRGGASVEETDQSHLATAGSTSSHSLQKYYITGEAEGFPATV
Outline: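 Reporter transcripts were measured 24 h after dosing by RT-PCR with fluorescent primer extension and capillary electrophoresis. The system is transiently transfected HepG2 expressing exogenous NR-Gal4 chimeras driving GAL4-UAS reporters; DMSO is the baseline.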

Measured: AC50

CCCCC(CC)(CO)CO
not listed: [8] | [9] | [10]
inactive: all other assays above

CCCCOCC
not listed: [9] | [10]
inactive: all other assays above

CC(=O)NCCO
inactive: [1] | [2] | [3] | [4] | [5] | [7]

CCCCCCCCCCCCCCN(CCO)CCO
inactive: [1] | [2] | [3] | [4] | [5]

CC1(C)COCN1
not listed: [8] | [9] | [10]
inactive: all other assays above

C=C[Si]1(C)O[Si](C)(C=C)O[Si](C)(C=C)O[Si](C)(C=C)O1 (stereo not drawn)
inactive: [1] | [2] | [3] | [4] | [5] | [6]

CN(C)CCOC(C)(c1ccccc1)c1ccccn1 (stereo not drawn)
not listed: [5] | [9] | [10]
inactive: all other assays above

CCCC[P+](CCCC)(CCCC)CCCC
not listed: [8] | [9] | [10]
inactive: all other assays above

Cc1c(C2(c3cc(Br)c(O)c(Br)c3C)OS(=O)(=O)c3ccccc32)cc(Br)c(O)c1Br
active: [3] 22.7 µM
not listed: [9] | [10]
inactive: all other assays above

CCN(CCC#N)c1ccc(N=Nc2ccc([N+](=O)[O-])cc2)cc1
not listed: [6] | [9] | [10]
inactive: all other assays above

O=C1c2ccccc2C(=O)c2c(O)ccc(O)c21
inactive: [1] | [2] | [3] | [4] | [5] | [8]

O=C(c1ccccc1)C(O)c1ccccc1 (stereo not drawn)
inactive: [1] | [2] | [3] | [4] | [5] | [6]

CCN(CC)C(=O)N(CC)CC
inactive: [1] | [2] | [3] | [4] | [5]

COCCOC(=O)c1ccccc1C(=O)OCCOC
inactive: [1] | [2] | [3] | [4] | [7]

CCCCCCCCN1CCCC1=O
inactive: [1] | [2] | [3] | [4] | [5]

CCCCCCCCCCCCN1CCCCCC1=O
active: [5] 14.5 µM
inactive: [1] | [2] | [3] | [4]

c1ccc(CN(Cc2ccccc2)Cc2ccccc2)cc1
inactive: [1] | [2] | [3] | [4] | [5]

COC(C)(C)CC(C)=O
inactive: [1] | [2] | [3] | [4] | [5] | [6]

COC(=O)c1cccnc1
not listed: [4] | [7] | [10]
inactive: all other assays above

Cc1occc(=O)c1OC(=O)C(C)C
inactive: [1] | [2] | [3] | [9] | [5]

CN(C)c1ccncc1
not listed: [4] | [7] | [10]
inactive: all other assays above

OCC#CCO
inactive: [1] | [2] | [3] | [5]

CC(C)CC(C)CC(O)CC(C)C (stereo not drawn)
inactive: [1] | [2] | [3] | [5]

CCCCCCCCCCCCCC(=O)OCC(O)CO (stereo not drawn)
inactive: [1] | [2] | [3] | [9] | [5] | [7]

O=c1[nH]c(=O)c2cn[nH]c2[nH]1
not listed: [4] | [5] | [10]
inactive: all other assays above

COC(=O)C=C(C)CCC=C(C)C
active: [3] 10.5 µM
not listed: [4] | [6] | [7]
inactive: all other assays above

COC(C)(C)CCCC(C)CC=O (stereo not drawn)
not listed: [4] | [7] | [10]
inactive: all other assays above

C[C@H](CCC(=O)NCC(=O)O)[C@H]1CC[C@H]2[C@@H]3[C@H](O)C[C@@H]4C[C@H](O)CC[C@]4(C)[C@H]3C[C@H](O)[C@]12C
inactive: [1] | [2] | [3] | [5]

OC[C@H]1O[C@@H](Oc2ccc(O)cc2)[C@H](O)[C@@H](O)[C@@H]1O
inactive: [1] | [2] | [3] | [5]
